Data taken from PubChem BioAssay AID1159580 (chemical genetic matrix, 2015).
“And” between values parts separate entries of the source, which are not always exact repeats. Identical values can stand only once. Out of some 5,500 compounds screened, about 2,000 (36%) were called active. Inconclusive results (about 18%) are left out. No stated cut-off is given here; in the data, active means normalized growth mostly below about 0.91 (no sharp cut-off); inconclusive means no clear call, values can overlap the other calls; inactive means mostly above about 0.92. Some of the results follow.

Assay: chemical genetic growth profiling, strain panel (AID 1159580);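 further: tested at 20 µM; growth read once vehicle control cultures reached saturation at 30 °C; 1 = growth at the plate median or of vehicle wells; lower values mean less growth of the strain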
Settings: growth OD

Measured: normalized growth

CC1(C)NC(=O)N(c2ccc([N+](=O)[O-])c(C(F)(F)F)c2)C1=O
inactive: S. cerevisiae deletion strains, locus YJR075W, strain HOC1, active compounds read low 1.01 | S. cerevisiae deletion strains, locus YKL009W, strain mrt4, active compounds read low 0.969 | S. cerevisiae deletion strains, locus YKL068W, active compounds read low 0.992 | S. cerevisiae deletion strains, locus YKL085W, strain MDH1 (second series), active compounds read low 0.988 | S. cerevisiae deletion strains, locus YKL085W, strain MDH1, active compounds read low 0.988 | S. cerevisiae deletion strains, locus YKL160W, strain elf1, active compounds read low 0.988 | S. cerevisiae deletion strains, locus YKL190W, strain CNB1, active compounds read low 1.01 | S. cerevisiae deletion strains, locus YKR001C, strain vps1, active compounds read low 0.975 | S. cerevisiae deletion strains, locus YKR026C, strain gcn3, active compounds read low 0.984 | S. cerevisiae deletion strains, locus YKR091W, strain srl3, active compounds read low 0.989 | S. cerevisiae deletion strains, locus YLL001W, strain dnm1, active compounds read low 0.986 | S. cerevisiae deletion strains, locus YLL026W, active compounds read low 0.98 | S. cerevisiae deletion strains, locus YLL041C, strain sdh2, active compounds read low 0.988 | S. cerevisiae deletion strains, locus YLR027C, strain aat2, active compounds read low 0.986 | S. cerevisiae deletion strains, locus YLR039C, strain RIC1, active compounds read low 0.984 | S. cerevisiae deletion strains, locus YLR058C, strain SHM2, active compounds read low 1.02 | S. cerevisiae deletion strains, locus YLR102C, strain apc9, active compounds read low 0.965 | S. cerevisiae deletion strains, locus YLR113W, strain HOG1, active compounds read low 1.03 | S. cerevisiae deletion strains, locus YLR221C, strain rsa3, active compounds read low 0.98 | S. cerevisiae deletion strains, locus YLR258W, strain gsy2, active compounds read low 0.984 | S. cerevisiae deletion strains, locus YLR262C, strain YPT6 (second series), active compounds read low 0.94 | S. cerevisiae deletion strains, locus YLR262C, strain YPT6, active compounds read low 0.988 | S. cerevisiae deletion strains, locus YLR268W, strain sec22, active compounds read low 0.974 | S. cerevisiae deletion strains, locus YLR320W, strain mms22, active compounds read low 0.995 | S. cerevisiae deletion strains, locus YLR330W, strain CHS5, active compounds read low 1.01 | S. cerevisiae deletion strains, locus YLR342W, strain FKS1 (second series), active compounds read low 1.03 | S. cerevisiae deletion strains, locus YLR342W, strain FKS1, active compounds read low 0.983 | S. cerevisiae deletion strains, locus YLR357W, strain rsc2, active compounds read low 0.98 | S. cerevisiae deletion strains, locus YLR370C, strain arc18, active compounds read low 0.971 | S. cerevisiae deletion strains, locus YLR371W, strain rom2, active compounds read low 0.98 | S. cerevisiae deletion strains, locus YLR384C, strain iki3, active compounds read low 0.989 | S. cerevisiae deletion strains, locus YLR418C, strain cdc73, active compounds read low 0.942 | S. cerevisiae deletion strains, locus YML016C, strain PPZ1, active compounds read low 1.02 | S. cerevisiae deletion strains, locus YML032C, strain rad52, active compounds read low 0.986 | S. cerevisiae deletion strains, locus YML120C, strain ndi1, active compounds read low 0.991 | S. cerevisiae deletion strains, locus YML124C, strain tub3, active compounds read low 0.981 | S. cerevisiae deletion strains, locus YMR058W, strain fet3, active compounds read low 0.987 | S. cerevisiae deletion strains, locus YMR078C, strain ctf18, active compounds read low 0.988 | S. cerevisiae deletion strains, locus YMR125W, strain sto1, active compounds read low 0.972 | S. cerevisiae deletion strains, locus YMR129W, active compounds read low 0.986 | S. cerevisiae deletion strains, locus YMR205C, strain PFK2, active compounds read low 0.972 | S. cerevisiae deletion strains, locus YMR223W, strain ubp8, active compounds read low 0.983 | S. cerevisiae deletion strains, locus YMR231W, strain pep5, active compounds read low 0.981 | S. cerevisiae deletion strains, locus YMR263W, strain SAP30, active compounds read low 1 | S. cerevisiae deletion strains, locus YMR307W, strain GAS1, active compounds read low 1.01 and 0.988 | S. cerevisiae deletion strains, locus YNL067W, strain RPL9B, active compounds read low 0.987 | S. cerevisiae deletion strains, locus YNL071W, strain lat1, active compounds read low 0.996 | S. cerevisiae deletion strains, locus YNL128W, strain TEP1, active compounds read low 1 | S. cerevisiae deletion strains, locus YNL153C, strain GIM3, active compounds read low 1.01 | S. cerevisiae deletion strains, locus YNL175C, strain NOP13, active compounds read low 0.979 | S. cerevisiae deletion strains, locus YNL183C, strain NPR1, active compounds read low 0.946 | S. cerevisiae deletion strains, locus YNL197C, strain WHI3, active compounds read low 0.968 | S. cerevisiae deletion strains, locus YNL209W, strain ssb2, active compounds read low 0.988 | S. cerevisiae deletion strains, locus YNL224C, strain SQS1, active compounds read low 0.991 | S. cerevisiae deletion strains, locus YNL233W, strain BNI4, active compounds read low 1.01 | S. cerevisiae deletion strains, locus YNL248C, strain rpa49, active compounds read low 0.98 | S. cerevisiae deletion strains, locus YNL250W, strain rad50, active compounds read low 0.987 | S. cerevisiae deletion strains, locus YNL271C, strain bni1, active compounds read low 0.966 | S. cerevisiae deletion strains, locus YNL298W, strain CLA4, active compounds read low 0.975 | S. cerevisiae deletion strains, locus YNL307C, strain MCK1, active compounds read low 0.98 | S. cerevisiae deletion strains, locus YNL322C, strain KRE1 (second series), active compounds read low 0.991 | S. cerevisiae deletion strains, locus YNL322C, strain KRE1, active compounds read low 1.01 and 0.995 | S. cerevisiae deletion strains, locus YNR049C, strain mso1, active compounds read low 0.984 | S. cerevisiae deletion strains, locus YNR052C, strain pop2, active compounds read low 0.977 | S. cerevisiae deletion strains, locus YOL006C, strain TOP1, active compounds read low 0.959 | S. cerevisiae deletion strains, locus YOL012C, strain htz1 0.756 | S. cerevisiae deletion strains, locus YOL147C, strain pex11, active compounds read low 0.976 | S. cerevisiae deletion strains, locus YOR001W, strain rrp6, active compounds read low 0.989 | S. cerevisiae deletion strains, locus YOR061W, strain CKA2, active compounds read low 1.01 | S. cerevisiae deletion strains, locus YOR069W, strain VPS5, active compounds read low 1.01 | S. cerevisiae deletion strains, locus YOR070C, strain gyp1, active compounds read low 0.987 | S. cerevisiae deletion strains, locus YOR080W, strain dia2, active compounds read low 0.987 | S. cerevisiae deletion strains, locus YOR083W, strain WHI5 (second series), active compounds read low 0.979 | S. cerevisiae deletion strains, locus YOR083W, strain WHI5, active compounds read low 0.99 | S. cerevisiae deletion strains, locus YOR106W, strain vam3, active compounds read low 0.981 | S. cerevisiae deletion strains, locus YOR136W, strain idh2, active compounds read low 0.977 | S. cerevisiae deletion strains, locus YOR144C, strain elg1, active compounds read low 0.976 | S. cerevisiae deletion strains, locus YOR184W, strain ser1, active compounds read low 0.975 | S. cerevisiae deletion strains, locus YOR231W, strain MKK1, active compounds read low 1.01 | S. cerevisiae deletion strains, locus YOR265W, strain rbl2, active compounds read low 0.987 | S. cerevisiae deletion strains, locus YOR270C, strain vph1, active compounds read low 0.974 | S. cerevisiae deletion strains, locus YOR290C, strain snf2, active compounds read low 0.996 | S. cerevisiae deletion strains, locus YOR316C, strain cot1, active compounds read low 0.99 | S. cerevisiae deletion strains, locus YPL051W, strain arl3, active compounds read low 0.985 | S. cerevisiae deletion strains, locus YPL055C, strain LGE1, active compounds read low 1.01 and 0.996 | S. cerevisiae deletion strains, locus YPL078C, strain atp4, active compounds read low 0.978 | S. cerevisiae deletion strains, locus YPL106C, strain sse1, active compounds read low 0.962 | S. cerevisiae deletion strains, locus YPL240C, strain hsp82, active compounds read low 0.987 | S. cerevisiae deletion strains, locus YPL241C, strain CIN2, active compounds read low 1.01 and 0.997 | S. cerevisiae deletion strains, locus YPL256C, strain CLN2, active compounds read low 0.996 | S. cerevisiae deletion strains, locus YPR119W, strain clb2, active compounds read low 0.969 | S. cerevisiae deletion strains, locus YPR141C, strain kar3, active compounds read low 0.99 | S. cerevisiae deletion strains, locus YPR163C, strain tif3, active compounds read low 0.979 | S. cerevisiae deletion strains, locus YPR167C, strain met16, active compounds read low 0.975 | S. cerevisiae deletion strains, strain wtn01, active compounds read low 0.969 | S. cerevisiae strains, strain wild type, active compounds read low 1
